SMILES strings stand for the structures.

37 compounds from article PMC5540273 (PLoS ONE, 2017) can be followed below.
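Note: KINOMEscan kinase panel screen.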

The first experiment concerns CAMK1. The note with it: concentration: 1 μM, replicates: in singlicate; n = 1.
On to `Cc1ccc(NC(=O)Nc2ccc(Cl)c(C(F)(F)F)c2)cc1-c1ccc(C(=O)Nc2ccncc2)cc1` [GSK1398470], for which the “%Inh” value is recorded as 17%.
Still for that read-out and setting: in the case of `FC(F)(F)c1ccccc1-c1cc(-c2c[nH]nc2-c2ccccn2)ccn1` [GW679396] it was 21%.
Still for that read-out and setting: in the case of `COC(=O)c1cccc(NC(=O)NC2CCN(c3ccnc(Nc4ccc(F)cc4)n3)C2)c1` (centres unmarked) [GSK1379725] it was 0%; in that of `Fc1ccc(-c2nn3cccc(F)c3c2-c2ccncc2)cc1` [GW475620], 6%; in that of `Cc1ccc(NC(=O)Nc2ccc(Cl)cc2)cc1-c1ccc(C(=O)Nc2ccncc2)cc1` [GSK1398472], 10%.
Consider `COC(=O)C(Cc1ccccc1)NC(=O)NC1CCN(c2ccnc(Nc3ccc(F)cc3)n2)C1` (centres unmarked) [GSK1379714], for which the “%Inh” value was 2%.
Same read-out and setting: in the case of `COc1ccc(Nc2nccc(NCCNC(=O)Nc3cc(C)ccc3C)n2)cc1` [GSK1379899] it was 3%; in that of `Fc1ccc(-c2nc3n(c2-c2ccncc2)CCS3)cc1` [GI98581], 0%; in that of `CC(=O)c1cccc(NC(=O)NC2CCN(c3ccnc(Nc4ccc(F)cc4)n3)C2)c1` (centres unmarked) [GSK1379710], 20%.
The same measure, in the same setting: the figure for `Cc1ccc(-c2nc(Nc3ccncc3)c3ccccc3n2)s1` [GSK189015] is 15%; for `O=c1cc(N2CCOCC2)nc2n(Cc3cccc(Cl)c3Cl)c3ccccc3n12` [GSK2299009] it is 43%.
Consider `Cc1ccccc1Cn1ccn2c(=O)cc(N3CCOCC3)nc12` [GSK2269905], for which the “%Inh” value turned out to be 2%.
`O=C(Nc1n[nH]c2nc(-c3cccs3)c(Br)cc12)C1CCCC1` [SB-743341]: the “%Inh” value is reported as 18%.
`Cn1cncc1-c1cc2c(Nc3ccc(OCc4ccccc4)cc3)ncnc2cn1` [GW281179]: the “%Inh” value was 20%.
As to `CNc1nc(-c2ccc3c(N)n[nH]c3c2)cc(N2C[C@@H](C(=O)NC3CCCCC3)OC[C@H]2C)n1` [GSK2375584], the “%Inh” value was 19%.
Regarding `COc1cccc(C2=C(Nc3cc(Cl)c(O)c(Cl)c3)C(=O)NC2=O)c1` [SB-390767], the “%Inh” value was determined as 4%.
In the case of `Cn1cnc2c(N)ncnc21` [SKF-97623], the “%Inh” value is 0%.
Still for that read-out and setting: in the case of `O=c1cc(N2CCOCC2)nc2n(Cc3ccccc3F)ccn12` [GSK2297428] it was 15%; in that of `COc1ccc(-c2coc3ccc(-c4nnc(C)o4)cc23)cc1`, 0%.
For `Cc1ccccc1-c1cc(-c2c[nH]nc2-c2ccccn2)ccn1` [GW680061], the “%Inh” value is given as 9%.
The same measure, in the same setting: the figure for `Nc1cccc(-c2ccc3c(N)n[nH]c3c2)n1` [GSK2192730] is 29%; for `CNC(=O)c1ccc(C)c(-n2c(C)cc(OCc3ccc(F)cc3F)c(Br)c2=O)c1` it is 0%; for `O=C(Nc1n[nH]c2nc(-c3ccco3)c(Br)cc12)C1CCN(Cc2ccccc2)C1.O=C(O)[C@H](O)[C@@H](O)C(=O)O` (centres unmarked) [SB-742034] it is 29%.
On the same count and under the same terms, the figure for `NS(=O)(=O)c1cccc(N/C=C2\C(=O)Nc3ccc(S(=O)(=O)Cc4c(Cl)cccc4Cl)cc32)c1` [GSK398099] is 27%; for `c1ccc(-c2ccnc3[nH]ccc23)cc1` [SB-693578] it is 14%; for `CNc1nc(-c2ccc3c(N)n[nH]c3c2)cc(N2C[C@@H](C(=O)Nc3ccccc3)CC[C@H]2C)n1` [GSK2298859] it is 28%.
Same read-out and setting: in the case of `COC(=O)c1cccc(NC(=O)NC2CCN(c3ccnc(Nc4ccc(OC)cc4)n3)C2)c1` (centres unmarked) [GSK1379746] it was 0%.
Regarding `COc1ccc(Nc2nccc(-c3ccc(NC(=O)c4cc5cc(F)ccc5[nH]4)cc3)n2)cc1` [GSK1229496], the “%Inh” value is recorded as 0%.
Still for that read-out and setting: the figure for `Cl.Cl.Cl.N#Cc1ccc(CCNc2nccc(-c3cccc(CN4CCNCC4)c3)n2)cc1` [GSK2137462] is 31%.
Still for that read-out and setting: in the case of `O=C(Nc1n[nH]c2cc(-c3ccsc3)ccc12)C1CC1` [SB-732932] it was 30%; in that of `COc1ccc(Nc2nccc(N3CCC(NC(=O)c4cc5ccccc5s4)C3)n2)cc1` (centres unmarked) [GSK1379738], 17%; in that of `COc1ccc2cc(-c3nc(-c4ccccc4C(C)C)[nH]c3-c3ccncc3)ccc2c1` [SB-660566], 7%.
For `CC[C@@H]1CO[C@H](C(=O)Nc2ccccc2)CN1c1cc(-c2ccc3c(N)n[nH]c3c2)nc(NC)n1` [GSK2376236], the “%Inh” value was 7%.
The same measure, in the same setting: in the case of `Cc1ccc(NC(=O)c2ccc(Cl)cc2)cc1-c1ccc(C(=O)Nc2ccncc2)cc1` [GSK1398467] it was 4%; in that of `COc1cccc(NC(=O)Nc2ccc(C)c(-c3ccc(C(=O)Nc4ccncc4)cc3)c2)c1` [GSK1398474], 21%.
Same read-out and setting: in the case of `COc1ccc(CSc2nnc(-c3ccc4c(c3)CCO4)o2)cc1` it was 0%.
The same measure, in the same setting: in the case of `Cc1cccc2c(-c3ccncn3)c(-c3ccc(F)cc3)nn12` [GW515532] it was 5%.

In the next experiment the test system is CAMK2A. The conditions noted are these: concentration: 1 μM, replicates: in singlicate; n = 1.
In the case of `Cc1ccc(NC(=O)Nc2ccc(Cl)c(C(F)(F)F)c2)cc1-c1ccc(C(=O)Nc2ccncc2)cc1` [GSK1398470], the “%Inh” value worked out at 0%.
For `FC(F)(F)c1ccccc1-c1cc(-c2c[nH]nc2-c2ccccn2)ccn1` [GW679396], the “%Inh” value turned out to be 0%.
Still for that read-out and setting: in the case of `COC(=O)c1cccc(NC(=O)NC2CCN(c3ccnc(Nc4ccc(F)cc4)n3)C2)c1` (centres unmarked) [GSK1379725] it was 0%.
With `Fc1ccc(-c2nn3cccc(F)c3c2-c2ccncc2)cc1` [GW475620], the “%Inh” value came out at 0%.
Same read-out and setting: in the case of `Cc1ccc(NC(=O)Nc2ccc(Cl)cc2)cc1-c1ccc(C(=O)Nc2ccncc2)cc1` [GSK1398472] it was 0%; in that of `COC(=O)C(Cc1ccccc1)NC(=O)NC1CCN(c2ccnc(Nc3ccc(F)cc3)n2)C1` (centres unmarked) [GSK1379714], 0%.
For `COc1ccc(Nc2nccc(NCCNC(=O)Nc3cc(C)ccc3C)n2)cc1` [GSK1379899], the “%Inh” value is given as 0%.
On to `Fc1ccc(-c2nc3n(c2-c2ccncc2)CCS3)cc1` [GI98581], for which the “%Inh” value amounted to 0%.
Consider `CC(=O)c1cccc(NC(=O)NC2CCN(c3ccnc(Nc4ccc(F)cc4)n3)C2)c1` (centres unmarked) [GSK1379710], for which the “%Inh” value was determined as 0%.
`Cc1ccc(-c2nc(Nc3ccncc3)c3ccccc3n2)s1` [GSK189015]: the “%Inh” value worked out at 0%.
With `O=c1cc(N2CCOCC2)nc2n(Cc3cccc(Cl)c3Cl)c3ccccc3n12` [GSK2299009], the “%Inh” value is 0%.
Same read-out and setting: in the case of `Cc1ccccc1Cn1ccn2c(=O)cc(N3CCOCC3)nc12` [GSK2269905] it was 0%; in that of `O=C(Nc1n[nH]c2nc(-c3cccs3)c(Br)cc12)C1CCCC1` [SB-743341], 9%.
As to `Cn1cncc1-c1cc2c(Nc3ccc(OCc4ccccc4)cc3)ncnc2cn1` [GW281179], the “%Inh” value is recorded as 0%.
For `CNc1nc(-c2ccc3c(N)n[nH]c3c2)cc(N2C[C@@H](C(=O)NC3CCCCC3)OC[C@H]2C)n1` [GSK2375584], the “%Inh” value came to 0%.
The same measure, in the same setting: in the case of `COc1cccc(C2=C(Nc3cc(Cl)c(O)c(Cl)c3)C(=O)NC2=O)c1` [SB-390767] it was 0%; in that of `Cn1cnc2c(N)ncnc21` [SKF-97623], 0%; in that of `O=c1cc(N2CCOCC2)nc2n(Cc3ccccc3F)ccn12` [GSK2297428], 0%.
Same read-out and setting: in the case of `COc1ccc(-c2coc3ccc(-c4nnc(C)o4)cc23)cc1` it was 0%; in that of `Cc1ccccc1-c1cc(-c2c[nH]nc2-c2ccccn2)ccn1` [GW680061], 0%; in that of `Nc1cccc(-c2ccc3c(N)n[nH]c3c2)n1` [GSK2192730], 0%.
As for `CNC(=O)c1ccc(C)c(-n2c(C)cc(OCc3ccc(F)cc3F)c(Br)c2=O)c1`, the “%Inh” value turned out to be 0%.
On the same count and under the same terms, the figure for `O=C(Nc1n[nH]c2nc(-c3ccco3)c(Br)cc12)C1CCN(Cc2ccccc2)C1.O=C(O)[C@H](O)[C@@H](O)C(=O)O` (centres unmarked) [SB-742034] is 30%; for `NS(=O)(=O)c1cccc(N/C=C2\C(=O)Nc3ccc(S(=O)(=O)Cc4c(Cl)cccc4Cl)cc32)c1` [GSK398099] it is 0%; for `c1ccc(-c2ccnc3[nH]ccc23)cc1` [SB-693578] it is 0%.
On the same count and under the same terms, the figure for `CNc1nc(-c2ccc3c(N)n[nH]c3c2)cc(N2C[C@@H](C(=O)Nc3ccccc3)CC[C@H]2C)n1` [GSK2298859] is 87%; for `COC(=O)c1cccc(NC(=O)NC2CCN(c3ccnc(Nc4ccc(OC)cc4)n3)C2)c1` (centres unmarked) [GSK1379746] it is 100%; for `COc1ccc(Nc2nccc(-c3ccc(NC(=O)c4cc5cc(F)ccc5[nH]4)cc3)n2)cc1` [GSK1229496] it is 0%.
Consider `Cl.Cl.Cl.N#Cc1ccc(CCNc2nccc(-c3cccc(CN4CCNCC4)c3)n2)cc1` [GSK2137462], for which the “%Inh” value is on record as 11%.
The same measure, in the same setting: in the case of `O=C(Nc1n[nH]c2cc(-c3ccsc3)ccc12)C1CC1` [SB-732932] it was 20%; in that of `COc1ccc(Nc2nccc(N3CCC(NC(=O)c4cc5ccccc5s4)C3)n2)cc1` (centres unmarked) [GSK1379738], 0%.
Take `COc1ccc2cc(-c3nc(-c4ccccc4C(C)C)[nH]c3-c3ccncc3)ccc2c1` [SB-660566]: the “%Inh” value is 0%.
`CC[C@@H]1CO[C@H](C(=O)Nc2ccccc2)CN1c1cc(-c2ccc3c(N)n[nH]c3c2)nc(NC)n1` [GSK2376236]: the “%Inh” value turned out to be 0%.
Take `Cc1ccc(NC(=O)c2ccc(Cl)cc2)cc1-c1ccc(C(=O)Nc2ccncc2)cc1` [GSK1398467]: the “%Inh” value was 100%.
Still for that read-out and setting: in the case of `COc1cccc(NC(=O)Nc2ccc(C)c(-c3ccc(C(=O)Nc4ccncc4)cc3)c2)c1` [GSK1398474] it was 0%; in that of `COc1ccc(CSc2nnc(-c3ccc4c(c3)CCO4)o2)cc1`, 0%; in that of `Cc1cccc2c(-c3ccncn3)c(-c3ccc(F)cc3)nn12` [GW515532], 0%.
